Active and inactive are the calls of the source. The calls were made as follows: active = hit-call score of the fitted dose curve at least 0.9, where 1 is the maximum; inactive = score below 0.9.
Assay: ATG_TGFb_CIS: Attagene CIS-FACTORIAL HepG2 Assay for human Transforming Growth Factor (TGF) (AID 2282967)
Conditions: HepG2 Attagene CIS TGFb reporter, mRNA transcription; actives raise or lower the signal
Description: ATG_CIS is a cell-based, multiplexed-readout assay that uses HepG2, a human liver cell line, with measurements taken at 24 hours after chemical dosing in a 24-well plate.ATG_TGFb_CIS is one of 52 assay component(s) measured or calculated from the ATG_CIS assay. It is designed to make measurements of mRNA induction, a form of inducible reporter, as detected with fluorescence intensity signals by Reverse transcription polymerase chain reaction (RT-PCR) and Capillary electrophoresis technology.Data from the assay component ATG_TGFb_CIS was analyzed into 1 assay endpoint. This assay endpoint, ATG_TGFb_CIS, was analyzed with bidirectional fitting relative to DMSO as the negative control and baseline of activity. Using a type of inducible reporter, measures of mRNA for gain or loss-of-signal activity can be used to understand the reporter gene at the transcription factor-level as they relate to the gene TGFB1. Furthermore, this assay endpoint can be referred to as a primary readout, because this assay has produced multiple assay endpoints where this one serves a reporter gene function. To generalize the intended target to other relatable targets, this assay endpoint is annotated to the growth factor intended target family, where the subfamily is transforming growth factor beta.
Human liver HepG2 cells are transiently transfected with multiple reporter transcription units (MRTUs) in 6-well plates using FuGene 6 reagent (Roche; 3 ml FuGene/1 mg DNA). The MRTU constructs are regulated by a cis-regulating element (promoter). […] A major difference between the CIS and TRANS system is that in CIS activities of endogenous TFs are measured, whereas the TRANS assay evaluates changes in activities of exogenous, chimeric NR-Gal4 proteins. […] At the end of 24 hour incubation, total RNA was isolated using TriZol reagent (Invitrogen). The isolated RNA is then reverse-transcribed using oligo(dT) primer and Mo-MLV reverse transcriptase (Invitrogen) with DNAse I (Ambion) treatment for 30 min. The one-tenth of the produced cDNA was amplified by PCR using Taq DNA polymerase (Invitrogen) and two reporter sequence-specific primers. The PCR products were fluorescently labeled by primer extension with 6-arboxyfluorescein (6-FAM) 5'-labeled reporter sequence-specific primer (2 min at 95 C, 20 s at 68 C and 10 min at 72 C) and these products were digested with 5U of HpaI (New England Biolabs) for 2h at 37 C. The fragments were purified using Qiaquick PCR columns (Qiagen), analyzed on an ABI 3130xL genetic analyzer (Applied Biosystems) with peak positions identified by using a set of X-rhodamine (ROX)-labeled MapMarker1000 molecular weight standards (BioVentures). The raw capillary electrophoresis data was processed using Attagraph software (Attagene).

Structure (SMILES) | outcome | AC50
Cc1ccc(Cl)cc1 | inactive | 
CCCCCCCCCCCCCO | inactive | 
O=c1[nH]cc(F)c(=O)[nH]1 | inactive | 
COCCOC[C@H](CC1(C(=O)NC2CCC(C(=O)O)CC2)CCCC1)C(=O)Oc1ccc2c(c1)CCC2 (stereo not given in full) | inactive | 
NCCO | inactive | 
COCCOCCOC | inactive | 
CCCCc1ccc2c(n1)[C@@H](c1ccc(OC)cc1C[C@H](C)C(=O)O)[C@H](C(=O)O)[C@H]2c1ccc2c(c1)OCO2 | inactive | 
C[C@]12C=CC(=O)C=C1CC[C@@H]1[C@@H]2C(=O)C[C@@]2(C)[C@H]1CC[C@]2(O)C(=O)CO | inactive | 
COc1cc(/C=C/C(=O)CC(=O)/C=C/c2ccc(O)c(OC)c2)ccc1O | inactive | 
Cc1ccc2ncccc2c1 | inactive | 
CCOC(=O)C(C)(C)Oc1ccc(Cl)cc1 | inactive | 
CC(CO)OC(C)CO (stereo not given) (tested in a mixture with another compound) | inactive | 
Cc1ccccc1Cl | inactive | 
CCCCCCCCCCCC(=O)OC | inactive | 
CCc1c(C(=O)NN2CCCCC2)nn(-c2ccc(Cl)cc2Cl)c1-c1ccc(Br)cc1 | inactive | 
CCCCCC(=O)O | inactive | 
Oc1ccc2ccccc2c1N=Nc1ccccc1 |  | 100 µM (active)
CCCCN(CCCC)CCCC | inactive | 
COc1ccc2c(c1)c(CC(=O)O)c(C)n2C(=O)c1ccc(Cl)cc1 | inactive | 
CCCc1cc(=O)[nH]c(=S)[nH]1 | inactive | 

Structure (SMILES) | outcome | AC50
CN[C@H]1CC[C@@H](c2ccc(Cl)c(Cl)c2)c2ccc(S(N)(=O)=O)cc21 | inactive | 
Cc1cccc(C)c1O | inactive | 
CCCCCCCCCCCCCCCCCC(=O)O | inactive | 
c1cc(-c2ccncc2)ccn1 | inactive | 
COC(=O)c1ccc(O)cc1 | inactive | 
CNC(=O)[C@H]1O[C@@H](n2cnc3c(NCc4cc(Cl)ccc4OCc4cc(C)no4)ncnc32)[C@H](O)[C@@H]1N | inactive | 
C=CCOC(=O)c1ccccc1C(=O)OCC=C | inactive | 
CN1CCCC1=O | inactive | 
O=C(O)Cc1ccccc1Nc1c(Cl)cccc1Cl | inactive | 
CCCCCCCCCCCCCCCC | inactive | 
C[Si]1(C)O[Si](C)(C)O[Si](C)(C)O[Si](C)(C)O1 | inactive | 
Cc1c(C(=O)O)c(O)cc2c1C(=O)c1c(O)c([C@@H]3O[C@H](CO)[C@@H](O)[C@H](O)[C@H]3O)c(O)c(O)c1C2=O | inactive | 
CCCCCCOCCO | inactive | 
Cc1ccc(C(C)C)c(O)c1 | inactive | 
Cc1oc(-c2ccccc2)nc1CCOc1cccc2c1ccn2CCC(=O)O | inactive | 
O=C(O)CCCCC(=O)O | inactive | 
CCCCCCCC=O | inactive | 
COc1cc(-c2nc(NC(=O)c3cc4cc(C)cc(C)c4n3CC(=O)O)sc2CCC2CCCCC2)c(OC)cc1Cl |  | 26 µM (active)
Nc1nc(N)c2nc(CNc3ccc(C(=O)N[C@@H](CCC(=O)O)C(=O)O)cc3)cnc2n1 | inactive | 
CC1(C)NC(=O)NC1=O | inactive | 

Source: PubChem BioAssay (EPA / NIEHS)
